# Reference: the supplement of paper PMC12645437, “Orthogonal IMiD-Degron Pairs Induce Selective Protein Degradation in Cells” (ACS Chemical Biology, 2025)
# Over roughly 8,300 sequences, “log2 fold change of degron read counts, EGFP-low vs EGFP+ sorted cells (limma voom), compound-induced degradation” has its median near -1.1; the highest 2% begin near 3.2. The list comes from a sample in which the highest values are over-represented; it also holds similar and randomly drawn sequences.
# B1: 46F_47C_49E_50Q_52G_53A_54N_55F_67L_, Q9UKT9 (peptide)
# chain: FCCEQCGANFTQKGNLLRHIKL
# B2: 46F_47H_49P_50I_52G_53H_54P_55F_67L_, Q9UKT9 (peptide)
# chain: FHCPICGHPFTQKGNLLRHIKL
# B3: 46L_47F_49E_50I_52G_53F_54M_55C_67L_, Q9UKT9 (peptide)
# chain: LFCEICGFMCTQKGNLLRHIKL
# B4: 46F_47R_49E_50I_52G_53R_54I_55F_67L_, Q9UKT9 (peptide)
# chain: FRCEICGRIFTQKGNLLRHIKL
# B5: 46F_47S_49N_50Q_52G_53A_54V_55F_67L_, Q9UKT9 (peptide)
# chain: FSCNQCGAVFTQKGNLLRHIKL
# B6: 46F_47D_49E_50V_52G_53A_54K_55F_67L_, Q9UKT9 (peptide)
# chain: FDCEVCGAKFTQKGNLLRHIKL
# B7: 46F_47Q_49E_50V_52G_53A_54K_55F_67L_, Q9UKT9 (peptide)
# chain: FQCEVCGAKFTQKGNLLRHIKL
# B8: 46F_47S_49E_50V_52G_53A_54K_55F_67L_, Q9UKT9 (peptide)
# chain: FSCEVCGAKFTQKGNLLRHIKL
# B9: 46F_47W_49E_50V_52G_53A_54K_55F_67L_, Q9UKT9 (peptide)
# chain: FWCEVCGAKFTQKGNLLRHIKL
# B10: 46F_47E_49E_50V_52G_53A_54K_55F_67L_, Q9UKT9 (peptide)
# chain: FECEVCGAKFTQKGNLLRHIKL
# B11: 46F_47G_49E_50V_52G_53A_54K_55F_67L_, Q9UKT9 (peptide)
# chain: FGCEVCGAKFTQKGNLLRHIKL
# B12: 46F_47K_49E_50V_52G_53A_54K_55F_67L_, Q9UKT9 (peptide)
# chain: FKCEVCGAKFTQKGNLLRHIKL
# B13: 46F_47M_49E_50V_52G_53A_54K_55F_67L_, Q9UKT9 (peptide)
# chain: FMCEVCGAKFTQKGNLLRHIKL
# B14: 46F_47R_49E_50V_52G_53A_54K_55F_67L_, Q9UKT9 (peptide)
# chain: FRCEVCGAKFTQKGNLLRHIKL
# B15: 46F_47L_49E_50V_52G_53A_54K_55F_67L_, Q9UKT9 (peptide)
# chain: FLCEVCGAKFTQKGNLLRHIKL
# B16: 46F_47I_49E_50V_52G_53A_54K_55F_67L_, Q9UKT9 (peptide)
# chain: FICEVCGAKFTQKGNLLRHIKL
# B17: 46F_47A_49E_50V_52G_53A_54K_55F_67L_, Q9UKT9 (peptide)
# chain: FACEVCGAKFTQKGNLLRHIKL
# B18: 46F_47Y_49P_50Q_52G_53A_54H_55F_67L_, Q9UKT9 (peptide)
# chain: FYCPQCGAHFTQKGNLLRHIKL
# B19: 46F_47F_49P_50Q_52G_53A_54E_55F_67L_, Q9UKT9 (peptide)
# chain: FFCPQCGAEFTQKGNLLRHIKL
# B20: 46F_47M_49P_50Q_52G_53A_54E_55F_67L_, Q9UKT9 (peptide)
# chain: FMCPQCGAEFTQKGNLLRHIKL
# B21: 46F_47A_49E_50I_52G_53H_54V_55F_67L_, Q9UKT9 (peptide)
# chain: FACEICGHVFTQKGNLLRHIKL
# B22: 46F_47K_49P_50V_52G_53A_54Y_55F_67L_, Q9UKT9 (peptide)
# chain: FKCPVCGAYFTQKGNLLRHIKL
# B23: 46F_47D_49D_50V_52G_53A_54D_55F_67L_, Q9UKT9 (peptide)
# chain: FDCDVCGADFTQKGNLLRHIKL
# B24: 46F_47G_49D_50V_52G_53A_54V_55F_67L_, Q9UKT9 (peptide)
# chain: FGCDVCGAVFTQKGNLLRHIKL
# B25: 46F_47I_49N_50Q_52G_53A_54D_55F_67L_, Q9UKT9 (peptide)
# chain: FICNQCGADFTQKGNLLRHIKL
# B26: 46F_47C_49E_50V_52G_53A_54K_55F_67L_, Q9UKT9 (peptide)
# chain: FCCEVCGAKFTQKGNLLRHIKL
# B27: 46F_47N_49E_50V_52G_53A_54K_55F_67L_, Q9UKT9 (peptide)
# chain: FNCEVCGAKFTQKGNLLRHIKL
# B28: 46F_47F_49E_50V_52G_53A_54K_55F_67L_, Q9UKT9 (peptide)
# chain: FFCEVCGAKFTQKGNLLRHIKL
# B29: 46F_47Y_49E_50V_52G_53A_54K_55F_67L_, Q9UKT9 (peptide)
# chain: FYCEVCGAKFTQKGNLLRHIKL
# B30: 46F_47H_49E_50V_52G_53A_54K_55F_67L_, Q9UKT9 (peptide)
# chain: FHCEVCGAKFTQKGNLLRHIKL
# B31: 46F_47V_49E_50V_52G_53A_54K_55F_67L_, Q9UKT9 (peptide)
# chain: FVCEVCGAKFTQKGNLLRHIKL
# Molecular target: T1, CRBN, Q96SW2
# T1 chain: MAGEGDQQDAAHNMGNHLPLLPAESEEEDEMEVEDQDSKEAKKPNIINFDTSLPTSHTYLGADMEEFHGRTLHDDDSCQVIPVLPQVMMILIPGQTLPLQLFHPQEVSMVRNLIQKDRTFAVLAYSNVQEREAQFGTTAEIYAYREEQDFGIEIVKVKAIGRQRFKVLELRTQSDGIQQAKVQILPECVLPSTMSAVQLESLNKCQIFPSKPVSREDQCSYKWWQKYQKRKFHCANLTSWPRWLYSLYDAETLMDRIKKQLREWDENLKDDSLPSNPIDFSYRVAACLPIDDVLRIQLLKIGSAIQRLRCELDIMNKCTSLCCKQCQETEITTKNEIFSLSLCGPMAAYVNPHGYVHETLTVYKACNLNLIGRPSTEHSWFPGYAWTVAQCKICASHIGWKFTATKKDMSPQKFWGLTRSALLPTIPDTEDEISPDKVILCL
# Assay: log2 fold change of degron read counts, EGFP-low vs EGFP+ sorted cells (limma voom), compound-induced degradation; higher = more compound-induced degradation of the degron-EGFP fusion; degrons are variants of IKZF1/3 zinc finger 2; compound dose not given here
# Conditions: Jurkat, 18 h
# [1] = compound: compound 19 (5-tert-butyl-thalidomide)
# [2] = compound: compound 22 (5-morpholino-thalidomide)
# [3] = compound: compound 33 (diphenyl IMiD analogue)
# 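Also: pooled lentiviral library of zinc finger degron-EGFP fusions in mCherry-positive Jurkat cells, FACS-sorted after compound exposure, with degron abundance counted by next-generation sequencing.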
Sequence,log2 fold change of degron read counts [1],log2 fold change of degron read counts [2],log2 fold change of degron read counts [3],log2 fold change of degron read counts (compound: thalidomide)
B1,-1.5,-1.89,-0.599,-1.3
B2,0.356,-0.486,1.11,-0.0778
B3,3.2,3.12,1.56,1.17
B4,-2.12,-2.31,-0.593,-0.94
B5,-1.79,-1.84,-0.0126,-1.8
B6,1.57,-0.744,-2.09,0.993
B7,0.414,2.98,0.135,3.4
B8,3.08,1.75,-0.985,1.45
B9,3.74,3.86,1.64,1.54
B10,0.451,-1.55,-0.965,2.59
B11,3.69,1.3,-1.12,1.16
B12,-1.41,-3.28,-3.54,-1.57
B13,0.0707,-0.168,0.454,0.604
B14,-0.518,-0.4,0.471,1.09
B15,0.27,-1.55,-0.283,1.49
B16,-0.59,2.35,0.972,2.68

Sequence,log2 fold change of degron read counts [1],log2 fold change of degron read counts [2],log2 fold change of degron read counts [3],log2 fold change of degron read counts (compound: thalidomide)
B17,3.92,2.02,-1.57,0.889
B18,0.451,1.45,1.13,-0.932
B19,-0.388,-1.02,-0.943,-1.93
B20,-2.82,-2.55,0.714,-1.49
B21,-2.8,-3.22,-3.16,-2.72
B22,-2.09,-2.57,-2.35,-1.29
B23,-3.06,-3.05,-2.88,-2.92
B24,-0.0514,-0.272,0.863,-1.24
B25,-3.68,-3.02,-3.36,-3.07
B26,3.23,2.43,-0.571,2.71
B27,1.99,0.318,-2.12,0.139
B28,3.53,3.42,1.26,1.64
B29,3.48,3.66,1.65,1.54
B30,2.92,1.93,-0.596,0.387
B31,0.611,1.89,0.0419,2.73
